Source: PubChem BioAssay
Active and inactive are the calls of the source. The rule behind the calls is not given here.

These compounds were tested against Pantothenate synthetase (Mycobacterium tuberculosis (strain ATCC 25618 / H37Rv)) (UniProt P9WIL5) (assay: Coupled enzyme confirmation of inhibitors against recombinant Mtb PanC (AID 375;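 note: 0% = full reaction with vehicle and 100% = no enzyme background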)). Settings: coupled enzyme assay; at 10 µM, hits give high values.
Chain of Pantothenate synthetase (Mycobacterium tuberculosis (strain ATCC 25618 / H37Rv)) (P9WIL5 whole entry, looked up): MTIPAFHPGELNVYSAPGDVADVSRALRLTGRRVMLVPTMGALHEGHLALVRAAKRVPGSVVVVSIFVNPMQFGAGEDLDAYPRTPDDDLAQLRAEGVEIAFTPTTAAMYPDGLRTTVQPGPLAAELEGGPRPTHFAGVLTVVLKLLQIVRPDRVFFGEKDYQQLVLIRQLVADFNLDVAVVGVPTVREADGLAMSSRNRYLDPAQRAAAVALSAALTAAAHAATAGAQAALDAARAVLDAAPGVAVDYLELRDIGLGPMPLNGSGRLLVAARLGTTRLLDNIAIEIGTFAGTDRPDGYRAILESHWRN
With `CCCCOC(=O)C1=C(C)Nc2ncnn2C1c1cccc(OC)c1OC` (stereo not given) the inhibition was 8% (inactive).
In the case of `CS(=O)(=O)N(CC(=O)O)c1cccc(Cl)c1`, the inhibition is reported as 3% (inactive).
For `O=C(CN1C(=O)NC2(CCCCC2)C1=O)Nc1ccc(S(=O)(=O)N2CCOCC2)cc1`, the inhibition was 5% (inactive).
In the case of `c1ccc(CSCc2cn3ccsc3n2)cc1`, the inhibition is reported as 0% (inactive).
In the case of `COc1ccc(S(=O)(=O)N2CCSC2c2ccccc2)cc1` (stereo not given), the inhibition is reported as 1% (inactive).
In the case of `O=S(=O)(c1ccccc1)N1CCN(C2CCCCCCC2)CC1`, the inhibition is reported as 8% (inactive).
For `CC(=O)c1ccc(OCC(O)CN2CCN(CCO)CC2)cc1` (stereo not given), the inhibition was 4% (inactive).
In the case of `O=C(Oc1ccc2ccc(OC(=O)N3CCOCC3)cc2c1)N1CCOCC1`, the inhibition is reported as 0% (inactive).
With `CCn1nc(C(=O)O)c(=O)c2cc3c(cc21)OCO3` the inhibition was 5% (inactive).
For `O=C(NCCc1ccccn1)c1ccc(COc2ccccc2)o1`, the inhibition was 0% (inactive).
For `CN=C(Nc1cc(C)nn1-c1ccccc1)c1ccccc1`, the inhibition was 0% (inactive).
`CCSC(SCC)[C@H](O)[C@@H](O)[C@H](O)[C@H](O)CO` was tested, and the inhibition was 2% (inactive).
For `CC1CCCCC1NC(=O)C1CCN(C(=O)NC2CCCCC2)CC1` (stereo not given), the inhibition was 0% (inactive).
In the case of `O=C(Nc1ccc2c(c1)OCO2)c1cncc(Br)c1`, the inhibition is reported as 8% (inactive).
With `COC(=O)c1cccc(Nc2cc(C)nc(-c3ccccc3O)n2)c1` the inhibition was 1% (inactive).
For `COc1ccc(CC(=O)OCn2nnc3ccccc3c2=O)cc1`, the inhibition was 4% (inactive).
In the case of `Cn1c(=O)c2[nH]cnc2n(C)c1=O`, the inhibition is reported as 1% (inactive).
`O=C(OCc1nnc(-c2ccccc2)o1)c1ccc(S(=O)(=O)NCc2ccco2)cc1` was tested, and the inhibition was 0% (inactive).
For `CCOc1ccc(C(=O)Nc2cc(C)on2)cc1OCC`, the inhibition was 6% (inactive).
`CCCS(=O)(=O)N1CCN(Cc2ccc(OCc3ccccc3)c(OC)c2)CC1` was tested, and the inhibition was 4% (inactive).
With `O=C(C1CCCN(S(=O)(=O)c2cnc[nH]2)C1)N1CCN(c2ccc(Cl)cc2)CC1` (stereo not given) the inhibition was 0% (inactive).
In the case of `CCCOc1ccccc1NC(=O)c1c(-c2ccccc2)noc1C`, the inhibition is reported as 1% (inactive).
For `CCOC(=O)CSc1nnc(CNC(=O)c2ccc(S(=O)(=O)N3CCCC3)cc2)n1C`, the inhibition was 10% (inactive).
In the case of `C=CCSC1=C(C#N)C(c2ccccc2Cl)CC(=O)N1` (stereo not given), the inhibition is reported as 0% (inactive).
In the case of `C=CCn1c(-c2ccc(OC)cc2)nc2ccccc21`, the inhibition is reported as 0% (inactive).
`CCN(CC)CCn1c(OC)cc(=O)[nH]c1=O` was tested, and the inhibition was 0% (inactive).
In the case of `CC(CN1c2ccccc2Sc2ccccc21)N(C)C` (stereo not given), the inhibition is reported as 0% (inactive).
For `C=CCN(C(=O)CNC(=O)c1ccco1)C(C(=O)NC1CCCCC1)c1ccccc1F` (stereo not given), the inhibition was 0% (inactive).
With `c1ccc(-c2nn3c(Cn4nnc5ccccc54)nnc3s2)nc1` the inhibition was 0% (inactive).
For `COc1ccc(OC)c(S(=O)(=O)N2CCN(c3c(C)cccc3C)CC2)c1`, the inhibition was 1% (inactive).
In the case of `O=C(CCC(=O)OCC(=O)c1ccccc1)NC1CCCCC1`, the inhibition is reported as 2% (inactive).
For `Cc1ccc(CNC(=O)C2CCCN(S(=O)(=O)c3cccnc3)C2)cc1` (stereo not given), the inhibition was 0% (inactive).
In the case of `CCc1nnc(NC(=O)CSc2nnc(-c3ccccc3OC)n2-c2ccccc2)s1`, the inhibition is reported as 4% (inactive).
`CCOC(=O)CCC(=O)Nc1ccc(S(=O)(=O)N2CCCC2)cc1` was tested, and the inhibition was 0% (inactive).
In the case of `CCCOc1cccc(C2/C(=C(/O)c3ccccc3)C(=O)C(=O)N2CCN(C)C)c1` (stereo not given), the inhibition is reported as 0% (inactive).
For `N#CC(C(=O)C1CCCCC1)c1nc2ccccc2[nH]1` (stereo not given), the inhibition was 0% (inactive).
For `Cn1c(=O)c2c(nc(NCCCO)n2Cc2cccc(Br)c2)n(C)c1=O`, the inhibition was 3% (inactive).
For `COCCNC(=O)c1ccc2c(c1)nc(C)n2-c1cccc(F)c1`, the inhibition was 9% (inactive).
For `Cc1cccc(N2CCN(C(=O)c3cc4c(=O)[nH]c5ccccc5c4n3C)CC2)c1C`, the inhibition was 7% (inactive).
With `O=C(O)Cc1cc(I)c(Oc2ccc(O)c(I)c2)c(I)c1` the inhibition was 0% (inactive).
